High-throughput results from PubChem BioAssay.
AMA1-RON2 inh: disrupts binding of P. falciparum AMA1 to RON2. AlphaScreen AMA1-biotinylated RON2 peptide binding. Potency, µM (top dose mostly 58.2 µM), without a hit: at the top dose activity change, negative = inhibition, actives largely listed as inhibitors. hit rate 0.2% among 360,000. AID 720542;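 further: 0% = vehicle wells and -100% = peptide control; nearly all actives have a fitted effect of over 45% in size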
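AMA1 (3D7) with his tag at 25 nM final met compounds first, then biotinylated RON2 peptide at 25 nM; detection used donor plus acceptor beads, 10 µg/mL apiece, read by AlphaScreen after 30 min at room temperature.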
Sm TGR inh: inhibitors of Schistosoma mansoni thioredoxin glutathione reductase; purified TGR, DTNB reduction, TNB absorbance 405 nm; Potency, µM (series often up to 114 µM), inactives show at the top dose activity change, negative = inhibition, actives largely listed as inhibitors; hit rate 3% among 360,000; Q962Y6; further: on the % scale 0 is the no-effect control and ±100 the full control effect; nearly all actives have a fitted effect of over 60% in size
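First, TGR (20 nM dispensed) and NADPH were mixed with compound. Second, a 15 min room-temperature incubation followed. Third, further NADPH and then DTNB were added to start the reaction. Finally, TNB absorbance was monitored kinetically.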
Pf growth 48h: P. falciparum growth inhibition at 48 hours (one generation). Potency, µM (titrated, usually from 28.7 µM), for inactives: at the highest dose activity change, negative = inhibition, actives largely listed as inhibitors. AID 504832. P. falciparum luciferase growth in erythrocytes, 48 h. hit rate 5.9% among 310,000; further: on the % scale 0 is the no-effect control and ±100 the full control effect
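A one-generation exposure of luciferase-tagged malaria parasites in RPMI 1640/Albumax erythrocyte culture, 37 C and 5% CO2. Inhibition is inferred from decreased luminescence after adding detection reagent.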
Pf growth 96h: P. falciparum growth inhibition at 96 hour, primary screen for plastid delayed-death inhibitors; P. falciparum luciferase reporter growth, 96 h; Potency, µM (series often up to 28.7 µM), for inactives: top-dose activity change, negative = inhibition, usual class: inhibitors; hit rate 6.9% among 320,000; AID 504834; further: on the % scale 0 is the no-effect control and ±100 the full control effect
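Compounds incubated with erythrocytes infected by luciferase-expressing P. falciparum (2% hematocrit, 0.05% parasitemia final) for 96 hours, 37 C in 5% CO2. Growth inhibition scored as decreased luciferase luminescence.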
NS1 inh: inhibitors of influenza NS1 protein function; Potency, µM (highest dose often 46.1 µM), for inactives: at the highest dose activity, positive = more growth; hit rate 0.4% among 270,000; AID 2326; calls by dose curve; further: actives are rising curves; nearly all actives have a fitted effect of over 50% in size
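Growth recovery, yeast-based: influenza A NS1 expressed in S. cerevisiae causes slow growth, and suppressors are detected by OD600. The parent strain without NS1 is used as positive control.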
Numbers without * were called inactive. In the library only some 11% were active in any assay of this set; here they are far more common. Unless noted, the call rests on the fitted dose curve; in most records, active means well fitted curve in the direction sought with a large enough effect; inconclusive means small, poorly fitted or top-dose-only effect, or another doubt; inactive means no such curve, though single readings can be large; an effect the other way counts as inactive or inconclusive. Potency means the concentration at half of the fitted maximal effect.

COc1ccc(CCN2CC(C(=O)NCc3cnn(C(C)C)c3)CCC2=O)cc1 (stereo not given) was read as AMA1-RON2 inh 9%, Sm TGR inh -22%, Pf growth 48h -18%, Pf growth 96h 4% and NS1 inh 19%.
Cc1cc(=O)c2cc(NC(=O)c3ccccc3Cl)ccc2[nH]1 was read as AMA1-RON2 inh 15%, Sm TGR inh -18%, Pf growth 48h -24%, Pf growth 96h inconclusive and NS1 inh 11%.
`COc1ccc(-c2cc(=Nc3ccccc3)c3cc(C)ccc3o2)cc1` gave AMA1-RON2 inh -18%, Sm TGR inh -2%, Pf growth 48h 84%, Pf growth 96h 65% and NS1 inh -46%.
For N#Cc1c2c(c(N3CCN(c4ccccn4)CC3)n3c1nc1ccccc13)CCC2 the results were Sm TGR inh 40µM*, Pf growth 96h 0.13µM* and NS1 inh 7%.
Screening CC(=O)O[C@@H]1[C@H](OC(=O)CC(C)C)c2c(ccc3ccc(=O)oc23)OC1(C)C returned AMA1-RON2 inh -4%, Sm TGR inh -11%, Pf growth 48h -15%, Pf growth 96h inconclusive and NS1 inh -28%.
`CCCC(c1nnnn1CS(=O)(=O)c1ccc(C)cc1)N1CCN(c2ccccc2)CC1` (stereo not given) gave AMA1-RON2 inh -4%, Sm TGR inh 1%, Pf growth 48h 12µM*, Pf growth 96h 0% and NS1 inh -10%.
`O=C(NC(n1ccc(=O)[nH]c1=O)C(Cl)(Cl)Cl)C12CC3CC(CC(C3)C1)C2` (stereo not given) gave AMA1-RON2 inh -1%, Sm TGR inh 40µM*, Pf growth 48h 2%, Pf growth 96h 6% and NS1 inh -7%.
C[C@H](NC(=O)c1[nH]cnc1C(=O)Nc1ccc(CNC(=O)OC(C)(C)C)cc1)C(=O)OCc1ccccc1 was read as AMA1-RON2 inh 95%, Sm TGR inh 9%, Pf growth 48h 9.3µM*, Pf growth 96h 30% and NS1 inh -35%.
For CSc1ncc(Cl)c(C(=O)Nc2c(C(=O)c3ccc(Cl)cc3)oc3ccccc23)n1 the results were Sm TGR inh 1%.
Screening COc1ccc(CCCC(=O)NCCc2ccccc2)c(C)c1 returned AMA1-RON2 inh -6%, Sm TGR inh -17%, Pf growth 48h inconclusive, Pf growth 96h inconclusive and NS1 inh -28%.
`CC(=O)c1cccc(OCc2cc(C(=O)N3C[C@@H](C)O[C@@H](C)C3)no2)c1` gave AMA1-RON2 inh 1%, Sm TGR inh 3.2µM*, Pf growth 48h 19%, Pf growth 96h inconclusive and NS1 inh 0%.
For O=c1cc(-c2ccccc2)cc(-c2ccccc2)n1O the results were AMA1-RON2 inh 92%, Sm TGR inh 2%, Pf growth 48h 13µM* and Pf growth 96h inconclusive.
Screening CCN(CC)CCNC(=O)c1cc(-c2ccc(Br)s2)nc2ccccc12 returned AMA1-RON2 inh -2%, Sm TGR inh -16%, Pf growth 96h 2% and NS1 inh 6%.
COc1cc2c(cc1NC(=O)C(C)OC(=O)c1ccc(S(=O)(=O)Nc3ccccc3Cl)cc1)oc1ccccc12 (stereo not given) was read as AMA1-RON2 inh 5%, Sm TGR inh 11%, Pf growth 48h inconclusive, Pf growth 96h 5.2µM* and NS1 inh -1%.
COC(=O)C1=C(C(=O)OC)[C@@H]2Nc3ccccc3[C@@]23C[C@@H](C(=O)OC)N(C(=O)CC(C)C)C3=N1 was read as AMA1-RON2 inh -3%.
For O=C(Nc1cccc(S(=O)(=O)NC2=NCCC2)c1)c1cc(=O)[nH]c2ccccc12 the results were AMA1-RON2 inh -5%, Sm TGR inh -5%, Pf growth 48h 20% and Pf growth 96h inconclusive.
Screening O=C(COC(=O)c1cccc(S(=O)(=O)N2CCc3ccccc3C2)c1)NCc1ccco1 returned AMA1-RON2 inh -6%, Sm TGR inh 28µM*, Pf growth 48h 0%, Pf growth 96h 7% and NS1 inh 0%.
Screening CCC1CCCCN1C(=O)CSc1n[nH]c(-c2ccccc2)n1 (stereo not given) returned Sm TGR inh 4%.
For COc1ccc(N=c2cc(-c3ccc(O)cc3)oc3ccccc23)cc1 the results were AMA1-RON2 inh -29%, Sm TGR inh -1%, Pf growth 48h 3.3µM*, Pf growth 96h inconclusive and NS1 inh -29%.
CCOc1ccc(C(=O)Nc2ccc3c(c2)OCCO3)cc1Br was read as Sm TGR inh 1%.
For CCCCCCCCC[n+]1cccc2c3ccccc3ccc21 the results were AMA1-RON2 inh 1%, Sm TGR inh 2%, Pf growth 48h 0.17µM*, Pf growth 96h 35% and NS1 inh -280%.
Screening COc1cccc(C(N)c2nc(-c3cc(F)cc(F)c3)cs2)c1 (stereo not given) returned AMA1-RON2 inh 0%.
`O=C(C1CCC(Cn2c(=O)c3sccc3n(Cc3ccc(F)cc3)c2=O)CC1)N1CCOCC1` (stereo not given) gave Sm TGR inh -3%.
`COc1ccccc1/C=C1/C(=O)N(c2ccccc2)N=C1C` gave AMA1-RON2 inh -28%, Sm TGR inh 3%, Pf growth 48h -6%, Pf growth 96h inconclusive and NS1 inh 5%.
`COc1cccc(N2C(=O)NC(=O)/C(=C/c3ccc4c(c3)Cc3ccccc3-4)C2=O)c1` gave AMA1-RON2 inh 8%, Sm TGR inh inconclusive, Pf growth 48h 25% and Pf growth 96h -10%.
`CCCCN(C)C(=O)Cn1cnc2sc(C)c(S(=O)(=O)N3CCN(c4ccccc4OC)CC3)c2c1=O` gave AMA1-RON2 inh -1%, Sm TGR inh 2%, Pf growth 48h 12µM*, Pf growth 96h 3% and NS1 inh -2%.
For O=C(OCCCOC(=O)c1cc[n+]([O-])cc1)c1cc[n+]([O-])cc1 the results were AMA1-RON2 inh 5%, Sm TGR inh -28%, Pf growth 48h -1%, Pf growth 96h 0% and NS1 inh -2%.
For CN1CCN(c2ccc(Cl)cc2NC(=O)c2nn(-c3ccccc3)c(=O)c3ccccc23)CC1 the results were AMA1-RON2 inh inconclusive, Sm TGR inh 2%, Pf growth 48h -18%, Pf growth 96h 15µM* and NS1 inh -2%.
For CN(C)c1ccc(N=Cc2ccco2)cc1 the results were AMA1-RON2 inh -25%, Sm TGR inh 32µM*, Pf growth 48h 0.83µM*, Pf growth 96h inconclusive and NS1 inh inconclusive.
Screening COc1ccc(NC(=O)CN(C)C(=O)/C=C/c2cn(-c3ccccc3)nc2-c2ccc(F)cc2)cc1 returned AMA1-RON2 inh -17%, Sm TGR inh 3%, Pf growth 48h inconclusive and Pf growth 96h inconclusive.
